Compound activity (PubChem)
ERK EGF block – EGF-driven ERK pathway inhibition | Potency, µM (titrated, usually from 11.5 µM), without a hit: top-dose activity change, negative = inhibition, usual class: inhibitors | HEK293-V1b, EGF-stimulated phospho-ERK AlphaScreen | hit rate 0.41% among 130,000;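 also: potency is read from the fitted curve at half-maximal effect; plate controls were stimulated vehicle wells for no effect and unstimulated vehicle basal for full effect; nearly all actives have a fitted effect of over 55% in size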
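Readout: AlphaScreen signal for phosphorylated ERK in lysed HEK293 cells stably expressing V1b. Stimulus 25 nM EGF, 5 min, following 30 min compound exposure. Data scaled to DMSO basal and full EGF activation.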
ERK pERK EGF – confirmation of ERK pathway inhibitors under EGF stimulation; shares compounds with ERK EGF block; HEK293 EGF-stimulated ERK phosphorylation, AlphaScreen; Potency, µM (highest dose often 57.5 µM), without a hit: top-dose activity change, negative = inhibition, actives largely listed as inhibitors; hit rate 60% among 60
cRaf kinase inh – c-Raf inhibition, ERK pathway follow-up; activity change, negative = inhibition, % at 76.9 µM; 70 tested, under 10 active; c-Raf kinase inhibition, homogeneous biochemical assay; shares compounds with ERK EGF block
Target sequence (P04049 whole entry, looked up): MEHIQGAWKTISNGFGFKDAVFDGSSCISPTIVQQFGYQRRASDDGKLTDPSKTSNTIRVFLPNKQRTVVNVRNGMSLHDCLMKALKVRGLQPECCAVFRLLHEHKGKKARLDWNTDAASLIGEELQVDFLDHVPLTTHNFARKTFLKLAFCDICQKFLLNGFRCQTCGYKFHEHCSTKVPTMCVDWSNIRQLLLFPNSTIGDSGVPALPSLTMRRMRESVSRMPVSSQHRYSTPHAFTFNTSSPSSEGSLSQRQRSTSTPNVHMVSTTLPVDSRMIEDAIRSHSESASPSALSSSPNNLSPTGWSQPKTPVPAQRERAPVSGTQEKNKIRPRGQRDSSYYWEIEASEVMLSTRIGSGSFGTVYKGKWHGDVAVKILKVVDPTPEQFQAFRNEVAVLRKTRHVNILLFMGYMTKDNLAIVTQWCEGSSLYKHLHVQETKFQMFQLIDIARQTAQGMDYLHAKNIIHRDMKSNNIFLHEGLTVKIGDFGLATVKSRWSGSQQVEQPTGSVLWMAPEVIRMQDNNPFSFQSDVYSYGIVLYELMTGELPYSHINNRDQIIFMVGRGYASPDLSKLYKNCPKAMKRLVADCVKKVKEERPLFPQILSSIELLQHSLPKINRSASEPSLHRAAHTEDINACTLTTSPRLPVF
MEK inh – ERK pathway inhibitors follow-up: human MEK1 kinase inhibition; Potency, µM (top dose mostly 76.9 µM), for inactives: top-dose activity change, negative = inhibition, hits mostly inhibitors; homogeneous MEK kinase activity assay, ERK pathway; 70 tested, under 10 active; shares compounds with ERK EGF block
Numbers without * were called inactive; ? = inconclusive; ! = a repeat was not active; [ ] = another dose, or the depositor's remark. Only a selection was taken, and hits are over-represented in it overall. Calls follow the shape of the dose curve; as a rule, active = well fitted curve in the direction sought with a large enough effect; inconclusive = small, poorly fitted or top-dose-only effect, or another doubt; inactive = no such curve, though single readings can be large; an effect the other way counts as inactive or inconclusive.

SMILES	ERK EGF block	others
COC[C@H]1OC(=O)c2coc3c2[C@@]1(C)C1=C(C3=O)[C@H]2CCC(=O)[C@@]2(C)C[C@H]1OC(C)=O	-4%
N#CC(=Cc1ccc(O)c(O)c1)C(N)=S	5%
N#CC(C#N)=NNc1ccc(OC(F)(F)F)cc1	-8%
CCNC(=O)[C@H]1O[C@@H](n2cnc3c(N)ncnc32)[C@H](O)[C@H]1O	6%
CC1C(=O)OC2C1CC[C@@]1(C)C=CC(=O)[C@@]3(C)O[C@@]213 (stereo partly drawn)	7%
O=C1Nc2cc(Cl)c(Cl)cc2N2CCNC[C@H]12	8%
CC(C)(O)C1C2OC(=O)C1[C@]1(O)C[C@H]3O[C@]34C(=O)O[C@H]2[C@]14C (stereo partly drawn) (tested in a mixture with another compound)	18%
O=C(O)[C@@H]1CSC(c2cccnc2)N1 (stereo partly drawn)	-9%
CC1(C)C[C@H]2C=C(C=O)[C@]3(C=O)C[C@]3(C)[C@H]2C1	10µM*
CCN1C[C@]2(C)CC[C@H](OC)[C@@]34[C@H]1C1(OCO[C@@]15C[C@H](OC)C1C[C@]3(O)C5[C@H]1OC)[C@@H](O)[C@H]24	11%
Cc1ccc(NC(=O)c2snnc2C)cc1Cl	-40%
O=C1CC[C@@]2(O)C3Cc4ccc(O)c5c4C2(CCN3CC2CC2)[C@H]1O5 (stereo partly drawn)	6%
CN(C)CCN(C)CCc1ccc(Cl)c(Cl)c1	-6%
CN(C)C1C(=O)C(C(N)=O)=C(O)[C@@]2(O)C(=O)C3=C(O)c4c(O)ccc(Cl)c4[C@](C)(O)C3CC12 (stereo partly drawn)	-4%
C=C(C=O)C[C@@H]1C[C@H](O)C2OC3C[C@]4(C)OC5/C=C\CC6OC7C(CC=CCC6OC5CCCC4OC3CC2O1)OC1CC2OC3CC(=O)OC3C[C@@H](C)C[C@@]2(C)OC1C[C@@H]7C (stereo partly drawn)	4µM*
C[C@H]1CC[C@@]2(NC1)O[C@@H]1C[C@H]3[C@@H]4CC[C@@H]5C[C@@H](O)CC[C@@]5(C)[C@@H]4CC[C@]3(C)[C@@H]1[C@@H]2C	1%[25.7 µM]
Oc1ccc2c3c1O[C@H]1c4[nH]c5ccccc5c4C[C@@]4(O)C(C2)N(CC2CC2)CCC314 (stereo partly drawn)	16%
CN[C@@H](Cc1c[nH]c2ccccc12)C(=O)O	-13%
Clc1ccc(CS[C@@H](Cn2ccnc2)c2ccc(Cl)cc2Cl)cc1	2%[25.7 µM]
C=CCNC(=S)Nc1ccc(OC(=O)Nc2ccc(Cl)c(Cl)c2)cc1	-16%[57.5 µM]
O=C1C(Cl)=C(Cl)C(=O)C(Cl)=C1Cl	10µM*
O=C1NC(=O)C(=Cc2ccccc2Oc2ccc(F)cc2)C(=O)N1	4µM*	ERK pERK EGF=2%;cRaf kinase inh=-8;MEK inh=?
CCCCC/C=C\C/C=C\CCCCCCCCCC(=O)NCCc1ccc(O)c(O)c1	-2%
CCNC(=O)[C@H]1O[C@@H](n2cnc3c(N)ncnc32)[C@H](O)[C@@H]1O	8.9µM*
OCC[n+]1c2ccccc2nc2ccc(N3CCOCC3)cc21	14µM*
SMILES	ERK EGF block	others
C=C1C([C@@]2(C)C(OC(C)=O)CC(=O)O[C@@](C)(COC(C)=O)C2CC(=O)OC)C(OC=O)C(OC(=O)C(OC(C)=O)C(C)CC)[C@]2(C)C(c3ccoc3)CC(=O)C12O (stereo partly drawn)	-6%
O=c1ccc2cc(O[C@H]3OC(CO)C(O)C(O)C3O)c(O)cc2o1 (stereo partly drawn)	-9%
O=C(CCCN1CCC2(CC1)C(=O)N(Cc1cccc(F)c1)CN2c1ccccc1)c1ccc(F)cc1	10%
Cc1cc(SCc2sc(-c3ccc(C(F)(F)F)c(F)c3)nc2C)ccc1OCC(=O)O	11%
CCCOc1ccc2[nH]cc(C3=CCNCC3)c2n1	-8%
C=C1C(=O)O[C@H]2[C@H]1[C@H](OC(=O)CC(=O)O[C@@H]1C[C@@H](C)[C@@H]3C=CC(=O)[C@@]3(C)[C@H]3OC(=O)C(=C)[C@H]13)C[C@@H](C)[C@H]1C=CC(=O)[C@]12C	13%[57.5 µM]
CC1=CC(=O)c2c(O)cccc2C1=O	5.6µM*!	ERK pERK EGF=7.1µM*;cRaf kinase inh=?;MEK inh=?
NC(N)=Nc1ccc2[nH]c3c(c2c1)C[C@]1(O)[C@@H]2Cc4ccc(O)c5c4[C@]1(CCN2CC1CC1)[C@@H]3O5	-10%
CCCCC/C=C\C/C=C\C/C=C\C/C=C\CCCC(=O)N[C@H](C)CO	-8%
c1ccc(CN2CCC3(CCNCC3)CC2)cc1	-3%
CCCCC/C=C\C=C\[C@H](CCCCCCCC(=O)O)OO	-10%
C#C[C@@]1(O)CC[C@@H]2[C@@H]3CCC4=CC(=O)CC[C@@]4(C)[C@H]3CC[C@]21C	8%[25.7 µM]
O=C1NC(=O)C(=Cc2coc3ccccc3c2=O)C(=O)N1	-10%
CCCN1C[C@H](C)N([C@H](c2ccc(C(=O)N(CC)CC)cc2)c2cccc(OC)c2)C[C@H]1C	-7%
CC(=O)C1CCC2C3CCC4=CC(=O)CC[C@@]4(C)C3CC[C@]12C (stereo partly drawn)	4%
CC(=O)N1CCN(c2ccc(OC[C@@H]3CO[C@@](Cn4ccnc4)(c4ccc(Cl)cc4Cl)O3)cc2)CC1	6%[25.7 µM]
C[C@@H]1O[C@@H](O[C@H]2CC[C@]3(C=O)C4CC[C@]5(C)[C@@H](C6=CC(=O)OC6)CC[C@]5(O)[C@@H]4CC[C@]3(O)C2)[C@H](O)[C@H](O)[C@H]1O (stereo partly drawn)	10%
c1cc(CN2CCCC3(CCNCC3)C2)ccn1	8%
CCc1ccc(C(=O)NN(C(=O)c2cc(C)cc(C)c2)C(C)(C)C)cc1	4%
CC/C=C\C/C=C\C/C=C\C/C=C\C/C=C\CCCC(=O)NC(C)C(=O)O (stereo not drawn)	0%
Cc1ccccc1-n1c(/C=C/c2ccccn2)nc2ccccc2c1=O	-9%[57.5 µM]
c1ccc(-c2cc(-c3ccccc3)[n+](-c3ccccc3)c(-c3ccccc3)c2)cc1	22µM*
O=c1[nH]c2ccccc2n1C1CCN(CCCC(c2ccc(F)cc2)c2ccc(F)cc2)CC1	25µM*!
O=C1NC(=S)NC(=O)C1=Cc1cccc2cc3ccccc3cc12	28µM*
C[n+]1c(-c2ccccc2)cc(-c2ccc(Cl)cc2)cc1-c1ccccc1	5%
